Values joined by “and” are separate entries in the source; they are usually repeats but may differ in a detail not shown here. Identical values can stand only once. Inconclusive results are not listed. Entries that show only a call come without a potency. Some compounds were tested as several samples or in several runs, with calls that do not always agree. Active and inactive are the calls of the source. Unless noted, calls follow the shape of the full dose curve.
Legend:
[1] = Nuclear factor erythroid 2-related factor 2/antioxidant responsive element (Nrf2/ARE) small molecule agonists: qHTS cell viability counter screen in human keratinocytes (AID 1919968; active = well fitted curve in the direction sought with a large enough effect in the repeat runs; an effect the other way counts as inactive or inconclusive; also: nearly all actives have a fitted effect of over 55% in size)
In short: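 Cells of the KeratinoSens line were plated at 1,500 per well and left for 5 h before compound transfer from DMSO stocks. After a 23 h incubation (37 C, 5% CO2), CellTiter-Fluor was added. Signal was taken as fluorescence intensity 1 h later.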

[2] = Nuclear factor erythroid 2-related factor 2/antioxidant responsive element (Nrf2/ARE) small molecule agonists: luciferase reporter gene qHTS assay in human keratinocytes (AID 1919969); also: nearly all actives have a fitted effect of over 35% in size
[3] = molecular target: Gonadotropin-releasing hormone receptor (Homo sapiens) (UniProt P30968); experiment: Human gonadotropin-releasing hormone receptor (GnRHR) small molecule agonists, calcium flux assay in GnRHR-HEK293 cells (AID 1920063); also: nearly all actives have a fitted effect of over 35% in size
Sequence of Gonadotropin-releasing hormone receptor (Homo sapiens) (P30968 whole entry, looked up): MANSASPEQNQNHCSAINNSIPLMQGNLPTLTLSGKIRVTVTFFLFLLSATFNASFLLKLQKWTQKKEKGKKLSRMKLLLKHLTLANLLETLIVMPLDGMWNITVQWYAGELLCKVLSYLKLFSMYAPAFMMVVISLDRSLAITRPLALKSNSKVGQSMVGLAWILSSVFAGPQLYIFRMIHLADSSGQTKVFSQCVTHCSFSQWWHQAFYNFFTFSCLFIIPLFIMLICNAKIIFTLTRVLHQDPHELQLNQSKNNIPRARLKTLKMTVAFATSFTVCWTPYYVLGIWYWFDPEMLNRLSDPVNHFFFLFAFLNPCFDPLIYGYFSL
In short: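 Compounds dissolved in DMSO are pin-transferred onto dye-loaded GnRHR-HEK293 cells, which were seeded 18 h before at 37 C/5% CO2. Calcium signal is read as fluorescence intensity at 1 s intervals for 3 min.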

[4] = molecular target: KiSS-1 receptor (Homo sapiens) (UniProt Q969F8); experiment: Human kisspeptin (KISS1R) small molecule agonists, calcium flux assay in KISS1R-HEK293 cells (AID 1920064; active = well fitted curve in the direction sought with a large enough effect in the repeat runs; an effect the other way counts as inactive or inconclusive)
Sequence of KiSS-1 receptor (Homo sapiens) (Q969F8 whole entry, looked up): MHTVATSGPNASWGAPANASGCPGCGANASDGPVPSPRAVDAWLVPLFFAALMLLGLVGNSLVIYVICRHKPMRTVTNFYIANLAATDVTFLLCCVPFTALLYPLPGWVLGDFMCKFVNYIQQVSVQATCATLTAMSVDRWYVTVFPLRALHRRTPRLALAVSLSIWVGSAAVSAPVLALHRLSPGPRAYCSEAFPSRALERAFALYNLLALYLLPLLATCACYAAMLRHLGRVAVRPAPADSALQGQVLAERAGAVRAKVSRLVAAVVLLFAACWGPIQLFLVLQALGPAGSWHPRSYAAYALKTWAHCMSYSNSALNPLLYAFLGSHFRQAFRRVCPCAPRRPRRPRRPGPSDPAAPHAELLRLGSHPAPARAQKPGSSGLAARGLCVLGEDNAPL
In short: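 Cell line: HEK293, stable human KISS1R. Dye loading 1 h at 37 C after 18 h culture. Read: kinetic fluorescence, 480/540 nm, 3 min at 1 s intervals.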

[5] = G protein-coupled receptor (GPCR) small molecule agonists, calcium flux assay: HEK293 wild type cell line counter screen (AID 1920065)
In short: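 Tox21 10K compounds, 15 concentrations each in triplicate, pin-transferred in DMSO onto dye-loaded cells; kinetic read at 480/540 nm for 3 min, 1 s intervals.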

[6] = p53 small molecule agonists, cell-based qHTS assay with human liver microsomes (AID 1963577);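 also: p53 response element beta-lactamase reporter cells with liver microsomes plus NADPH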
In short: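 HLM-supplemented p53RE-bla reporter assay: 16 h compound exposure at 37 C, microsomes and NADPH each 0.5 mg/mL final, read by fluorescence intensity.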

[7] = p53 small molecule agonists, cell-based qHTS assay with rat liver microsomes (AID 1963578)
In short: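 Quantitative HTS of the Tox21 10K library: p53RE-bla cells, rat liver microsomes plus NADPH at 0.5 mg/mL final each, 16 h at 37 C, beta-lactamase fluorescence detection.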

[8] = p53 small molecule agonists, cell-based qHTS assay: qHTS cell viability counter screen (AID 1963581); also: nearly all actives have a fitted effect of over 45% in size
In short: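 ATP content measured by luminescence in HCT-116 p53RE-bla cells treated 16 h at 37 C, same wells as the reporter screen.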

[9] = molecular target: 5-hydroxytryptamine receptor 2A (Homo sapiens) (UniProt P28223); experiment: 5-hydroxytryptamine receptor 2A (HTR2A) small molecule antagonists, cell-based qHTS assay (AID 1963586); also: nearly all actives have a fitted effect of over 45% in size
Sequence of 5-hydroxytryptamine receptor 2A (Homo sapiens) (P28223 whole entry, looked up): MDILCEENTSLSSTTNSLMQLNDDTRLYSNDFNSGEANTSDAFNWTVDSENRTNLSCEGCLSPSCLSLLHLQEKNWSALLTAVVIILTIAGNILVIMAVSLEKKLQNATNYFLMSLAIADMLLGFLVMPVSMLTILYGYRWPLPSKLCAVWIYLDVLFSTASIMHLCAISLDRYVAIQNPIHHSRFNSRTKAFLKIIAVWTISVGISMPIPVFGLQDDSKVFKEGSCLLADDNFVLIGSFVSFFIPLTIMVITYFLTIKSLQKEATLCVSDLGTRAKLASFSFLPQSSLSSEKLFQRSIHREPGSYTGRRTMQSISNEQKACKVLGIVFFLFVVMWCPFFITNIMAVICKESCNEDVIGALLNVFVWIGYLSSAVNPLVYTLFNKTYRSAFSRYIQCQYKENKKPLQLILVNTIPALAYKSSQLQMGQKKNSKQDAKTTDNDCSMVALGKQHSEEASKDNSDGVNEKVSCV
In short: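 CHO cells stably expressing human HTR2A were plated for 18 h at 37 C, then loaded with calcium dye for 1 h. Compounds were preincubated 5 min at room temperature before DOI (4 nM solution) was added. Kinetic fluorescence was read for 3 min.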

[10] = molecular target: 5-hydroxytryptamine receptor 2A (Homo sapiens) (UniProt P28223); experiment: 5-hydroxytryptamine receptor 2A (HTR2A) small molecule agonists, cell-based qHTS assay (AID 1963587); also: nearly all actives have a fitted effect of over 30% in size
In short: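 HTR2A-CHO cells, plated 18 h at 37 C/5% CO2, dye-loaded 1 h at 37 C; compounds in DMSO added by pin tool (agonist mode). Intracellular calcium flux read as kinetic fluorescence on FDSS over 2 min at 1 s intervals.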

[11] = molecular target: Muscarinic acetylcholine receptor M1 (Homo sapiens) (UniProt P11229); experiment: Cholinergic receptor muscarinic 1 (CHRM1) small molecule antagonists, cell-based qHTS assay (AID 1963588); also: nearly all actives have a fitted effect of over 40% in size; also: potency is read from the fitted curve at half-maximal effect
Sequence of Muscarinic acetylcholine receptor M1 (Homo sapiens) (P11229 whole entry, looked up): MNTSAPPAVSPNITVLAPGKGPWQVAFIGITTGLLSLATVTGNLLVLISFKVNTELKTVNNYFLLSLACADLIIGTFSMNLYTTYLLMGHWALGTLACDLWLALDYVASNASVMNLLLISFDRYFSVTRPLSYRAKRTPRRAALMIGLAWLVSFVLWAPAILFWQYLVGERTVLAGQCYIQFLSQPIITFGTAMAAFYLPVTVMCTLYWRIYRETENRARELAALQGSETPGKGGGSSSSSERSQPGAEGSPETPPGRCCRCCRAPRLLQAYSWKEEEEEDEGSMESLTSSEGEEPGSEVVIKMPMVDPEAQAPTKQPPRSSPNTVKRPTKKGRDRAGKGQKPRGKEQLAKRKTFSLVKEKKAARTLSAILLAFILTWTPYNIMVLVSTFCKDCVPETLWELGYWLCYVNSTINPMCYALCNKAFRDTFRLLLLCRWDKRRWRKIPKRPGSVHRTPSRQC
In short: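 Compounds were tested at 15 concentrations in three independent runs. Dye-loaded CHRM1-CHO cells were exposed 5 min at room temperature before stimulation by acetylcholine added at 50nM. Intracellular calcium was read kinetically on FDSS for 3 min.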

[12] = cAMP Responsive Elements (CRE) small molecule agonists, cell-based qHTS assay (AID 1963590)
In short: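 HEK 293T cells stably bearing CRE-bla were plated at 2,000 cells per well and rested 18 h. Compounds, positive controls or DMSO were added for 3 h at 37 C. LiveBLAzer B/G substrate was then loaded for 2 h at room temperature.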

[13] = molecular target: Beta-2 adrenergic receptor (Homo sapiens) (UniProt P07550); experiment: Adrenergic beta2 receptor (ADRB2) small molecule antagonists, cell-based qHTS assay (AID 1963592); also: series mostly up to about 92 µM; nearly all actives have a fitted effect of over 50% in size
Sequence of Beta-2 adrenergic receptor (Homo sapiens) (P07550 whole entry, looked up): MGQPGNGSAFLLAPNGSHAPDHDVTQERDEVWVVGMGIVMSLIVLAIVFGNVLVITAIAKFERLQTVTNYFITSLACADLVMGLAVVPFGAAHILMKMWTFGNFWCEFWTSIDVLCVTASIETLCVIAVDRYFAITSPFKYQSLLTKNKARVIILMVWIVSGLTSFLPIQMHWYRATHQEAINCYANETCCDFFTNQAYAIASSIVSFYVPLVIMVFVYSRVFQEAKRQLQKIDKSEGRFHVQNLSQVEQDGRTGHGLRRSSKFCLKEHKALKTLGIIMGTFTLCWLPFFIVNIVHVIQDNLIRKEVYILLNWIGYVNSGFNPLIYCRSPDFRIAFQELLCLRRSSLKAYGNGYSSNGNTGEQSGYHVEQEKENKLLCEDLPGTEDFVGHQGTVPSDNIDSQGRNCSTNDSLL
In short: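 Assay format: CHO-ADRB2 cells, 18-20hr seeding at 37C/5% CO2, then compound plus 1nM isoproterenol agonist mix for 0.5hr RT. Homogeneous time-resolved fluorescence cAMP detection after 1hr, expressed as 665/615 nm ratio.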

[14] = molecular target: Beta-2 adrenergic receptor (Homo sapiens) (UniProt P07550); experiment: Adrenergic beta2 receptor (ADRB2) small molecule agonists, cell-based qHTS assay (AID 1963593);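 also: CHO cells stably overexpressing human ADRB2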
In short: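 CHO cells stably over-expressing ADRB2 were plated overnight at 37C, then dosed with compounds plus a stimulation mix containing 100uM IBMX and 25uM Ro-20-1724 for 0.5hr at room temperature. cAMP was measured by HTRF competition, 1hr.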

[15] = molecular target: D(2) dopamine receptor (Homo sapiens) (UniProt P14416); experiment: Dopamine D2 receptor (DRD2) small molecule agonists, cell-based qHTS assay (AID 1963594); also: nearly all actives have a fitted effect of over 35% in size
Sequence of D(2) dopamine receptor (Homo sapiens) (P14416 whole entry, looked up): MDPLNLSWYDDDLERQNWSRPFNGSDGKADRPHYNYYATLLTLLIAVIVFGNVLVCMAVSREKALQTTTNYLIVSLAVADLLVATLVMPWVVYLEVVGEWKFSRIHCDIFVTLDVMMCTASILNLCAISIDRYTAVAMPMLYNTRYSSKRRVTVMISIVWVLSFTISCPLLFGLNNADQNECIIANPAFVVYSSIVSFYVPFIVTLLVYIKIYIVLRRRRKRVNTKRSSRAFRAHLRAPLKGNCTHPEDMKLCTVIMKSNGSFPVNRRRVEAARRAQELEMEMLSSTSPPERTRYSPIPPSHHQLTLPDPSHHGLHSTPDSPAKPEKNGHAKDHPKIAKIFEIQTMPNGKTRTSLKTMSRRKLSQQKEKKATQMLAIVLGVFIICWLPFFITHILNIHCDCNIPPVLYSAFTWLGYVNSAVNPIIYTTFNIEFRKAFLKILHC
In short: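 HEK293 cells stably expressing DRD2 were cultured 24 h at 37 C, then given Ro20-1724 (0.1 mM final) and compounds for 10 min at room temperature. NKH477 (200nM) was then added for 30 min. cAMP was read by HTRF.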

[16] = molecular target: D(2) dopamine receptor (Homo sapiens) (UniProt P14416); experiment: Dopamine D2 receptor (DRD2) small molecule antagonists, cell-based qHTS assay (AID 1963595; active = well fitted inhibition curve with a large enough effect in the signal ratio in the repeat runs, with a control signal flat; the % refers to the signal ratio)
In short: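 Cells were plated and grown for 24 h at 37 °C. Ro20-1724 (0.1 mM final) went in first, then compound for 10 min. NKH477 (200 nM) with quinpirole (12 nM) followed for 30 min at RT, then HTRF detection reagents for 1 h.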

[17] = p53 small molecule agonists, cell-based qHTS assay with rat liver microsomes: qHTS cell viability counter screen (AID 1963580); also: nearly all actives have a fitted effect of over 45% in size
In short: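 Counter screen for cytotoxicity under metabolic activation: rat liver microsomes and NADPH, 0.5 mg/mL final each, added with compounds to p53RE-bla HCT-116 cells; 16 h at 37 C, then ATP luminescence read.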

[18] = molecular target: Muscarinic acetylcholine receptor M1 (Homo sapiens) (UniProt P11229); experiment: Cholinergic receptor muscarinic 1 (CHRM1) small molecule agonists, cell-based qHTS assay (AID 1963589); also: nearly all actives have a fitted effect of over 35% in size
In short: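 Homogeneous fluorescence calcium flux, agonist mode. Human M1-expressing CHO cells; compound dosed at 15 concentrations, three independent runs; signal sampled every 1 sec.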

[19] = cAMP Responsive Elements (CRE) small molecule antagonists, cell-based qHTS assay (AID 1963591; active = well fitted inhibition curve with a large enough effect in the signal ratio in the repeat runs, not every such curve was filed as active; the % refers to the signal ratio)
In short: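 First, CRE-bla HEK293T cells settled 18 h at 37 C. Next, compound and 0.25 uM final NKH477 were applied for 3 h. Last, LiveBLAzer B/G substrate was loaded for 2 h at room temperature.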

[20] = p53 small molecule agonists, cell-based qHTS assay with human liver microsomes: qHTS cell viability counter screen (AID 1963579); also: nearly all actives have a fitted effect of over 45% in size
In short: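 Viability of p53RE-bla cells is measured as CellTiter-Glo luminescence following a 16 h, 37 C incubation with compound, liver microsomes from human donors and NADPH.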

SMILES	Potency [1]	Potency [2]	Potency [3]	Potency [4]	Potency [5]	Potency [6]	Potency [7]	Potency [8]	Potency [9]	Potency [10]	Potency [11]	Potency [12]	Potency [13]	Potency [14]	Potency [15]	Potency [16]	Potency [17]	Potency [18]	Potency [19]	Potency [20]
CCCCCC/C=C/CCCCCCCC(=O)O	inactive	inactive	inactive	inactive	inactive	inactive	inactive	inactive	inactive	inactive	inactive	inactive	inactive	inactive	inactive	inactive				
CCCOC(=O)c1cc(O)c(O)c(O)c1	inactive	inactive	inactive	inactive	inactive	inactive	inactive		inactive	inactive	inactive			inactive	inactive	inactive	inactive	inactive	inactive	
CCCCC(CC)COC(=O)c1ccc(C(=O)OCC(CC)CCCC)cc1 (stereo unspecified)	inactive	inactive	inactive	inactive	inactive	inactive		inactive	inactive	inactive	inactive	inactive	inactive	inactive	inactive	inactive	inactive	inactive	inactive	inactive
CC(C)(C)c1cccc(C(C)(C)C)c1O	inactive	inactive	inactive	inactive	inactive	inactive	inactive	inactive	inactive	inactive	231 nM (active) and inactive	inactive	inactive		inactive	inactive	inactive	inactive	inactive	
C[C@]12CC[C@@H]3c4ccc(O)cc4CC[C@H]3[C@@H]1CC[C@@H]2O	inactive	inactive	inactive	inactive	inactive	inactive	inactive					inactive	inactive		inactive	inactive			inactive	inactive
O=C1CCc2ccccc2O1	inactive	inactive	inactive	inactive	inactive	inactive	inactive	inactive		inactive	inactive	inactive	inactive	inactive	inactive	inactive	inactive	inactive	inactive	
OCCO	inactive	inactive	inactive	inactive	inactive	inactive	inactive					inactive	inactive	inactive	inactive	inactive	inactive		inactive	
CC(=O)Nc1ccc2c(c1)Cc1cc(NC(C)=O)ccc1-2	inactive	inactive	inactive	inactive	inactive	inactive		inactive	inactive	inactive	inactive			inactive	inactive	inactive	inactive	inactive	inactive	inactive
CCCCCCC(C)O (stereo unspecified)	inactive	inactive	inactive	inactive	inactive	inactive	inactive	inactive	inactive	inactive	inactive	inactive	inactive	inactive	inactive	inactive	inactive	inactive	inactive	
C=CCCCCCCCCCC	inactive	inactive	inactive	inactive	inactive	inactive	inactive	inactive	inactive	inactive	inactive		inactive		inactive	inactive	inactive	inactive	inactive	
CN(C)CCOCCN(C)C	inactive	inactive	inactive	inactive	inactive	inactive	inactive	inactive	inactive	inactive	inactive	inactive	inactive		inactive	inactive	inactive	inactive	inactive	
O=C(O)Cc1ccccc1Nc1c(Cl)cccc1Cl	inactive	inactive	inactive	inactive	inactive	inactive	inactive	inactive				inactive	inactive		inactive	inactive	inactive		inactive	
O=C=NCCCCCCN=C=O	inactive	inactive	inactive	inactive	inactive	inactive		inactive	inactive	inactive	inactive and 27 µM (active)		inactive	inactive	inactive	inactive	inactive	inactive		inactive
O=C(O)c1ccccc1C(=O)O	inactive	inactive	inactive	inactive	inactive	inactive	inactive	inactive	inactive	inactive	inactive		inactive	inactive	inactive	inactive	inactive	inactive	inactive	
COC(=O)CCC(=O)OC	inactive	inactive	inactive	inactive	inactive	inactive	inactive	inactive	inactive			inactive	inactive	inactive	inactive	inactive	inactive	inactive	inactive	

Reference: PubChem BioAssay (Tox21)
